Data published in PubChem BioAssay (NCI).
About 79,000 compounds went through this panel and 15% of them were active in at least one assay; those are over-represented in the sample as a whole. Active and inactive are the calls of the source. No stated cut-off is given here; in the data, active means growth inhibition above about 70%; inactive means the rest.

What was measured:
[1] = NCI Yeast Anticancer Drug Screen. Data for the rad50 strain (AID 155);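 further: 0% = growth of vehicle-only cultures of the same strain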; details: S. cerevisiae rad50 strain growth inhibition; at 50.0 µM; stronger effect = higher value
How it was run: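 Vehicle-treated cultures provide the reference for the growth inhibition reported for compound-exposed, repair-deficient yeast.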

[2] = NCI Yeast Anticancer Drug Screen. Data for the mec2-1 strain (AID 157); details: S. cerevisiae mec2-1 strain, at 50.0 µM, stronger effect = higher value
How it was run: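 Vehicle-treated cultures served as reference for growth inhibition of compound-exposed mec2-1 yeast.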

[3] = NCI Yeast Anticancer Drug Screen. Data for the sgs1 mgt1 strain (AID 161);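 further: 0% = growth of cultures given vehicle only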; details: S. cerevisiae sgs1 mgt1 strain, at 50.0 µM, stronger effect = higher value
How it was run: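 Genetically altered yeast, compound exposure, growth inhibition relative to vehicle.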

[4] = NCI Yeast Anticancer Drug Screen. Data for the cln2 rad14 strain (AID 165);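 further: 0% = growth equal to vehicle treated cultures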; details: S. cerevisiae cln2 rad14 strain, at 50.0 µM, stronger effect = higher value
How it was run: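 Each compound was tested on cln2 rad14 yeast. Inhibition of growth was calculated against vehicle-exposed controls.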

[5] = NCI Yeast Anticancer Drug Screen. Data for the bub3 strain (AID 167); details: S. cerevisiae bub3 mutant strain, at 50.0 µM, stronger effect = higher value
How it was run: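 Mutant yeast screening strain plus compound; vehicle-treated cultures serve as the 0% inhibition reference.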

[6] = NCI Yeast Anticancer Drug Screen. Data for the mlh1 rad18 strain (AID 175); details: S. cerevisiae mlh1 rad18 strain growth inhibition; at 50.0 µM; stronger effect = higher value
How it was run: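 Vehicle-treated cultures served as the reference for growth inhibition in a yeast strain carrying DNA damage repair alterations exposed to each compound.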

Measured: growth inhibition

Cc1ccccc1-c1ccccc1
inactive: [1] 14.8% | [2] 1.3% | [3] -17.7% | [4] -45.8% | [5] -5.8% | [6] 17.6%

O=C(NI1OC(=O)c2ccccc21)c1ccc(Cl)cc1
inactive: [1] -9% | [2] 6.05% | [3] -38% | [4] -17.5% | [5] -33.6% | [6] -5.6%

COC(=O)C(NC(=O)C(CC(=O)OC(C)(C)C)NC(=O)OC(C)(C)C)C(O)c1ccccc1 (stereo unspecified)
inactive: [1] -35.6% | [2] -23.9% | [3] -22.4% | [4] -0.75% | [5] -27.6% | [6] -0.85%

Cc1cccc2c(C(=O)O)c3cccc(C)c3nc12
inactive: [1] 2.9% | [2] -0.15% | [3] 8.35% | [4] 18.6% | [5] 5.3% | [6] -3.95%

COC1OC2COC(c3ccccc3)OC2C(N=[N+]=[N-])C1O (stereo unspecified)
inactive: [1] -0.1% | [2] 4% | [3] -4.9% | [4] -31.2% | [5] -7.45% | [6] 2.2%

Cc1cc(C)cc(N)c1
inactive: [1] 1.7% | [2] -29.9% | [3] -5.1% | [4] -8.85% | [5] -5.25% | [6] -10%

CC(=O)CCc1ccc2c(c1)OCCO2
inactive: [1] 27.9% | [2] -10.7% | [3] -7.55% | [4] -83.2% | [5] -3.8% | [6] -20.9%

Cc1c(-c2nc3ccccc3[nH]2)c(=O)n(-c2ccccc2)n1C
inactive: [1] -70.2% | [2] -38.1% | [3] -24.1% | [4] 7.25% | [5] -10.4% | [6] -38.9%

Cc1cccc(CCSCCc2cccc(C)[n+]2[O-])[n+]1[O-]
inactive: [1] 19.8% | [2] -2.45% | [3] -1.1% | [4] 17.4% | [5] 0.8% | [6] 1.8%

O=[N+]([O-])c1cccc(C(O)(C(F)(F)F)C(F)(F)F)c1
inactive: [1] -19.1% | [2] 6.2% | [3] 1.7% | [4] 24.1% | [5] 42.7% | [6] 14%

COC1(OC)CCC2=C(C)C(=O)CCC2(CO)C1 (stereo unspecified)
inactive: [1] 15.7% | [2] -2.95% | [3] -5.95% | [4] -51.8% | [5] -14.4% | [6] -1.9%

COC(=O)c1cc(OC)c2cccnc2c1Nc1ccccc1
inactive: [1] -7.75% | [2] 12.2% | [3] 9.25% | [4] 0.6% | [5] 11.1% | [6] -6.8%

COc1ccc(/C(C#N)=C\c2ccc(N(C)C)cc2)cc1
inactive: [1] -4.8% | [2] -13.1% | [3] 3.1% | [4] -21.2% | [5] 10.2% | [6] -14.3%

CC(=O)Nc1ccc(Nc2nc(=O)[nH]c(=O)[nH]2)cc1
inactive: [1] -3.2% | [2] -12.6% | [3] 13.1% | [4] -0.55% | [5] -1.6% | [6] -32.6%

CCCCSCCO
inactive: [1] -0.65% | [2] -0.2% | [3] -4% | [4] -12.4% | [5] -4.4% | [6] 0.7%

O=C(O)CN(CCCCN(CC(=O)O)CC(=O)O)CC(=O)O
inactive: [1] -6.8% | [2] -15.8% | [3] 9.3% | [4] -66.5% | [5] 16.4% | [6] -21.2%

CC1=C(C)C(=O)OC1
inactive: [1] -3.55% | [2] -12.3% | [3] -0.9% | [4] 6% | [5] 9.85% | [6] -24.5%

NS(=O)(=O)c1cc2c(cc1Cl)NC(Cc1ccccc1)NS2(=O)=O (stereo unspecified)
inactive: [1] -20.7% | [2] -4.55% | [3] -9.45% | [4] -7.2% | [5] 0.2% | [6] 18.4%

c1ccc(C2=Nc3ccccc3N=C3CCCC32)cc1 (stereo unspecified)
inactive: [1] 45.2% | [2] 22.6% | [3] 3.3% | [4] 10.6% | [5] 21.4% | [6] 58.7%

CCC1(C(=O)O)OC1(C)c1cccs1 (stereo unspecified)
inactive: [1] -40% | [2] -8.95% | [3] -3.35% | [4] -27.1% | [5] 10.5% | [6] 2%

Cc1cc(Nc2ccc(S(=O)(=O)O)c3cc(S(=O)(=O)O)cc(S(=O)(=O)O)c23)c2ccccc2n1
inactive: [1] -14.1% | [2] 4.3% | [3] 3.2% | [4] -10.9% | [5] 6% | [6] 8.7%

Cc1ccccc1NC(=O)Nc1ccccc1C
inactive: [1] -3.8% | [2] -15.3% | [3] 3.45% | [4] -23% | [5] -20.2% | [6] -11.9%

O=[N+]([O-])c1ccc2[nH]c(-c3ccccc3)cc2c1
inactive: [1] 5.2% | [2] 10.8% | [3] -3.6% | [4] 7.3% | [5] -2.2% | [6] 18.9%

c1ccc2c(c1)CCC2
inactive: [1] 12.1% | [2] -10.2% | [3] -23.1% | [4] 1.55% | [5] -18.1% | [6] -6.6%

O=c1c2c(oc(=Nc3ccccc3)n1-c1ccccc1)CC1(CCCCC1)C2
inactive: [1] 5.45% | [2] 1.75% | [3] -0.1% | [4] -15.2% | [5] -10.9% | [6] -4.2%

CCCc1c(OC)c(=O)c2c(OC)cc(OC)c3c4c(OC)cc(OC)c5c(=O)c(OC)c(CCC)c(c1c23)c54
active: [1] 88.3% | [2] 92% | [3] 86.4% | [4] 88.5% | [5] 83% | [6] 92.6%

O=C(O)c1cc(C(=O)O)cc(S(=O)(=O)NCCO)c1
inactive: [1] 3.05% | [2] -10.5% | [3] 2.1% | [4] -30.2% | [5] 3% | [6] 5.1%

O=C(Nc1ccc(Cl)cc1)Nc1nnc2nc(CC(=O)c3ccc4ccccc4c3)c(=O)[nH]n12
inactive: [1] 12.9% | [2] 9.45% | [3] 2.2% | [4] -16.3% | [5] 21.8% | [6] 1.3%

CCN(CC)c1ccc(NC(C)=O)c(C)c1
inactive: [1] -16.2% | [2] 21.1% | [3] 9.65% | [4] -15.8% | [5] 18.1% | [6] 3.3%

CCOC(=O)C(C)(C)Oc1ccc2c(-c3ccccc3)cc(=O)oc2c1
inactive: [1] -9.15% | [2] -8.4% | [3] 0.15% | [4] -13.1% | [5] -19.8% | [6] -25.6%

CNC(=O)NS(=O)(=O)c1cccc([N+](=O)[O-])c1
inactive: [1] -0.3% | [2] 5.35% | [3] -8.3% | [4] 1.9% | [5] -21.6% | [6] -17.3%

Oc1ccc(O)c(CCCc2cc(O)ccc2O)c1
inactive: [1] 13.3% | [2] 7.8% | [3] -2.25% | [4] 0.5% | [5] 6.95% | [6] 49.5%

N#CNC(=Nc1ccccc1)[N](C#N)[Sn]([c]1ccccc1)([c]1ccccc1)[c]1ccccc1
active: [1] 98.7% | [2] 98.3% | [3] 99.2% | [4] 98.7% | [5] 96.5% | [6] 98.6%

COc1ccc(OC)c2nc3c(C(=O)NCCN(C)C)cccc3nc12
inactive: [1] -15.7% | [2] -25.5% | [3] -55.7% | [4] -35.2% | [5] -31.4% | [6] -68.1%

C[Si](C)(Cl)c1ccccc1
inactive: [1] -47.6% | [2] -27.4% | [3] -11.7% | [4] 17.4% | [5] -23.6% | [6] -18.4%

CCOC(=O)C(C)N1CCCCCC1 (stereo unspecified)
inactive: [1] -28.8% | [2] -30.4% | [3] -17.8% | [4] -28.5% | [5] -8.25% | [6] -10.8%

COc1cc([N+](=O)[O-])ccc1NC(=O)Nc1c(C)n(C)n(-c2ccccc2)c1=O
inactive: [1] -17.1% | [2] 1.75% | [3] -8.3% | [5] 0.15% | [6] 6.25%
active: [4] 92.6%

CC(=O)c1c(C)cc(C)nc1C
inactive: [1] 14.8% | [2] -12.2% | [3] 17.4% | [4] 10% | [5] 30.6% | [6] 9%

NC(=O)C1=CC2C3C=CC2(O)C(=O)OC3O1 (stereo unspecified)
inactive: [1] -15.3% | [2] -28.6% | [3] -12.6% | [4] 3.2% | [5] -22.9% | [6] -11.1%

CC(C(=O)O)c1ccc(-n2nnc3c(=O)[nH][nH]c(=O)c32)cc1 (stereo unspecified)
inactive: [1] -16.2% | [2] -8.4% | [3] -12.6% | [4] -17.3% | [5] 2.8% | [6] -5.7%

CCc1c(Cl)c(Cl)c(Cl)c(Cl)c1Cl
inactive: [1] 2.95% | [2] 2.35% | [3] 4.15% | [4] -42.5% | [5] -2.9% | [6] 13.8%
